# Among all 53,000 compounds or so, about 900 (1.7%) showed an effect of 50% or more. Shown is part of a subset that was picked to be rich in strong results.
# System: Mycobacterium tuberculosis
# Test: Cornell - Phenotypic assay to identify agents that inhibit growth of Mycobacterium tuberculosis
# Type: functional
# Set-up: scale not given: direction of the effect not stated beside the values
# Conditions: 10 mM as filed; unlikely as a test dose
row,Compound,Percent Effect [%]
1,COc1ccc(-c2nc(CN3CC(n4cc(C)cn4)C3)no2)cc1,55
2,CNC(=O)NC(=O)CN1CCN(c2ccc(C(=O)OC)cc2)CC1C (stereo not drawn),-3.666
3,C/N=C1\c2cc3cc(OC)ccc3n2CCN1C.Cl,-3.392
4,COc1ccc(-c2cn([C@H](CO)CC(C)C)nn2)cn1,26.72
5,O=C(NC(Cc1ccsc1)c1nccs1)C1CC1 (stereo not drawn),1.52
6,N#Cc1ncn(CCC(=O)Nc2ccc(Cl)cc2F)n1,105.4
7,O=C1NCC2(CCCN(c3ncnc4c3CCC4)CC2)O1 (stereo not drawn),11.26
8,O=C(Cc1cccc(O)c1)N1CCCC(O)(CN2CCCC2)CC1 (stereo not drawn),-1.621
9,O=C(O)C(F)(F)F.O=C(O)C(F)(F)F.c1csc(CN2CCC3(CC2)CCN(CC2CC2)CC3)n1,-43.47
10,Cl.O=C(CN1CCCC1)Nc1c2c(cc3c1CCC3)CCC2,40.53
11,CCCN(CC(F)(F)F)S(=O)(=O)c1cc(C(N)=O)n(C)c1,-26.73
12,Oc1nc(N2CCCC2)nc2c1CCN(Cc1ccsc1)CC2,2.378
13,Cn1cc(CN2CCCCC2c2ccc(-c3cccc(Cl)c3)nc2)cn1 (stereo not drawn),30.06
14,Cc1cc(C)cc(OCCCn2nc3ccccn3c2=O)c1,34.72
15,COc1nccnc1-c1cccc(-c2ccn(CC3COCCO3)n2)c1 (stereo not drawn),14.38
16,O=C(O)C(F)(F)F.O=C(O)C(F)(F)F.O=C(O)C(F)(F)F.c1cnc(NC[C@H]2OC[C@@H]3CCN(Cc4cccnc4)C[C@@H]32)nc1,43.57
17,Cn1cccc1C(O)CNC(=O)c1cccc(Cl)c1 (stereo not drawn),49.37
18,Cc1noc(NC(=O)c2ccc(Br)s2)n1,105.7
19,CC(C)Sc1ncccc1C(=O)NCc1ccc(O)cc1,-23.95
20,O=C(CCn1c(=O)oc2ccccc21)NCC(O)c1ccccc1 (stereo not drawn),-6.039
21,CCS(=O)(=O)N1CCC2(CC1)CN(CC1CCOC1)c1ccccc12.O=C(O)C(F)(F)F (stereo not drawn),-6.416
22,COCc1nc(CNc2cccc(-c3nc(C)c(C)o3)c2)cs1,46.4
23,O=C(CCC(=O)N1CCC(OCc2cccnc2)CC1)c1ccccc1,-10.19
24,Cn1cc(-c2c(C#N)c(N)nc3c2CCc2[nH]ccc2-3)cc1C#N,1.934

row,Compound,Percent Effect [%]
1,OCCNc1nc(NCCc2ccccc2)nc2nccnc12,11.82
2,Oc1ccc(N2CCN(Cc3ccc(F)cc3Br)CC2)cc1,105.2
3,Cn1cc(CC2CCN(C(=O)NCCc3cccc(O)c3)C2)cn1 (stereo not drawn),9.063
4,Cc1nc(N)ncc1C(=O)N1CCCC1(C)C(=O)N(C)C (stereo not drawn),14.34
5,O=C(C1CCC1)N1CCCn2nc(CNc3ncccn3)cc2C1,5.205
6,CC(Oc1ccccc1C(F)(F)F)C(=O)NS(=O)(=O)C(C)C (stereo not drawn),54.22
7,CCc1cc(N(C)CCC(O)c2ccccc2)n2nccc2n1 (stereo not drawn),-53.72
8,CC(C)c1n[nH]c(C2CN(C(=O)c3ncoc3C(C)C)CCO2)n1 (stereo not drawn),-2.194
9,CNc1[nH]nc(N)c1C(=O)Nc1ccc(OC)cc1,-4.193
10,c1coc(CNCC2Cn3nncc3CO2)c1 (stereo not drawn),-14.67
11,Cc1nsc(NCCNS(=O)(=O)c2ccccc2)n1,22.52
12,COc1cccc(N2CCN(Cc3cccc(CCN)c3)CC2=O)c1,56.89
13,CC(N)Cc1ccccc1Sc1ccccc1.O=C(O)/C=C\C(=O)O (stereo not drawn),13.46
14,CCNC(=O)c1ccoc1CN1c2ccccc2CC1C (stereo not drawn),70.88
15,Cc1nn2c(N3CCC(C(N)=O)CC3)cc(-c3ccccc3)nc2c1C,21.25
16,Cn1ncc2c(NCC3CCCN3c3cccnn3)ncnc21 (stereo not drawn),19.68
17,Cc1noc(C)c1CC(=O)N[C@@H]1CC[C@@H](Oc2ccccc2)[C@@H]1O,21.6
18,Cc1noc(C)c1CNC(=O)Nc1ccc(N2CCSCC2)cc1,104.5
19,CCCNC(=O)Cn1c(-n2nc(C)cc2C)nc(CCC)cc1=O,16.57
20,COCCc1noc(CNC(C)(CO)C2CCCCC2)n1 (stereo not drawn),19.83
21,c1ccc(-c2nc(CCNCc3ccncc3)co2)cc1,-12.86
22,Cc1nc([C@@H]2C[C@@H]3CCN(C(=O)Cc4cccc(F)c4)C[C@H]3O2)no1,16.61
23,C[S+]([O-])c1nncn1CC(=O)c1cccc(Cl)c1 (stereo not drawn),12.76
24,Cc1cccc(NC(=O)[C@@H]2CCCN2Cc2ccc(C#N)cc2F)n1,12.34

# Source: ChEMBL document CHEMBL3988442, “University of Dundee, Small-Polar-MMV Screening Library” (2021)
